# In PubChem BioAssay:
# Inconclusive results are not listed. The source made the active and inactive calls.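 How the source made its calls, unless noted: active means percent response above 42, roughly 3 SD of non-fluorescent test compounds; inactive means the rest.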
# Legend:
# [1] = rapamycin-like changes in RPL19A-GFP expression – cell-based, S. cerevisiae, multiplex flow cytometry, primary screen (AID 1862; in the data active means percent of DMSO control GFP below about 86%;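 further: lower values mimic rapamycin by blocking the RPL19A rise seen in DMSO cells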); details: S. cerevisiae RPL19A-GFP strain, flow cytometry fluorescence, 3 h; at 10 µM; stronger effect = lower value
# [2] = TOR pathway GLN3 branch reporter MEP2-GFP changes – S. cerevisiae, multiplex flow cytometry, primary screen (AID 1867;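 active means GFP response, as percent of the DMSO control, above the screen-wide mean plus 3 SD, about 139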;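 further: median GFP channel fluorescence of barcode-gated MEP2-GFP cells measured by flow cytometry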); details: S. cerevisiae MEP2-GFP strain, 3 h, at 10 µM, stronger effect = higher value, 100% means same as DMSO wells
# [3] = TOR pathway RTG branch CIT2 reporter changes – S. cerevisiae, GFP fusion, multiplex flow cytometry, primary screen (AID 1870;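 active means percent response above a set limit, the screen-wide mean plus 3 SD, cut at about 130% in these data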;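 further: barcoded CIT2-GFP strain pooled with four other GFP strains with rapamycin as positive control; median GFP fluorescence per well over plate mean of DMSO wells so 100% = DMSO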); details: S. cerevisiae CIT2-GFP expression, 3 h, at 10 µM, stronger effect = higher value
# [4] = TOR pathway LAP4-GFP level changes – S. cerevisiae, multiplex flow cytometry, primary screen (AID 1873;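 active means GFP signal, as percent of the solvent control, above the screen mean plus 3 SD, about 149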); details: S. cerevisiae LAP4-GFP expression, 3 h, at 10 µM, stronger effect = higher value
# [5] = yeast AGP1-GFP level changes, GLN3 branch – cell-based, multiplex flow cytometry, S. cerevisiae, primary screen (AID 1887;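 active means GFP signal above the screen-wide mean plus 3 SD, that is over about 124.5% of the solvent control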;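 further: AGP1-GFP fusion strain of S. cerevisiae within a five-strain barcoded multiplex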); details: 3 h, at 10 µM, stronger effect = higher value
# [6] = reduced mouse 2C T cell binding to pMHC/ICAM-1 vesicles – MLPCN validation set, flow cytometry, LFA-1/ICAM-1 modulator project, pilot screen (AID 2523;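 active means response below a set limit, under 55% cells CD8-positive and vesicle-bound, and CD8 cells' 90th-percentile brightness under 279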;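 on vesicle binding response: mean PE anti-B7-1 fluorescence of CD8+ cells relative to row control; 100% = QL9-loaded vesicles with DMSO vehicle in the same plate row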); details: 2C mouse CD8+ T cells, at 7 µM, stronger effect = lower value; double positive events: measured here: CD8+/vesicle+ event percentage
# [7] = target: Integrin beta-1 (Homo sapiens) + Integrin alpha-4 (Homo sapiens) (UniProt P13612+P05556); experiment: alpha4beta1 integrin LIBS antibody binding reduction – U937 cells, HUTS-21 mAb, flow cytometry, validation set, VLA-4 allosteric modulator project, pilot screen (AID 2674;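 active means inhibition above 50%, about 3 SD of the validation set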;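 further: antibody binding induced by the VLA-4 ligand LDV present at three times its Kd; 0% = LDV ligand with antibody and no compound and 100% = antibody without LDV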); details: HUTS-21 LIBS mAb binding, at 6.7 µM, stronger effect = higher value, binding induced by LDV ligand
# [8] = calorie-restriction mimetic ROS inhibitors, yeast – validation compound set, pilot screen (AID 2706;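 active means superoxide response below 65% of plate, a cut near 3 SD across the whole screen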;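 further: yeast exposed to compound for one week at 30 degrees C before staining; 100% = mean of all compound wells on the same plate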); details: S. cerevisiae aging, superoxide DHE fluorescence; at 10 µM; stronger effect = lower value
# [9] = target: Beta-adrenergic receptor kinase 1 (Homo sapiens) (UniProt P25098); experiment: GRK2 binders displacing RNA aptamer, biochemical, validation, human GRK2, bead flow cytometry (AID 488806;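 active means aptamer binding inhibition above 30%, about 3 SD of noise from non-fluorescent compounds; inactive means inhibition at or below 30%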); details: bead-bound GRK2, FAM-aptamer displacement, at 10 µM, stronger effect = higher value
# [10] = target: Beta-2 adrenergic receptor (Homo sapiens) (UniProt P07550); experiment: agonist-induced loss of surface beta2AR – cell-based, FAP fluorogen, flow cytometry, validation set, pilot screen (AID 504459); details: Am2.2-beta2AR cells, at 10 µM, stronger effect = higher value;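 further: agonist-driven loss of surface beta2AR via internalization measured by FAP dye flow cytometry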
# [11] = target: AP-2 complex subunit beta (Homo sapiens) (UniProt P63010); experiment: beta-arrestin/AP2 interaction blockers – biochemical, validation set, GST-AP2 beads, flow cytometry, pilot screen (AID 504541;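 active means inhibition above 54%, about 3 SD of non-fluorescent compounds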;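 further: AP2 carries R879A mutation and is captured from E. coli lysate; bead-bound FITC arrestin peptide fluorescence measuring arrestin peptide binding to AP2; 0% = DMSO wells and 100% = excess unlabeled arrestin peptide control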); details: FITC arrestin peptide, at 10 µM, stronger effect = higher value, AP2 beta2 appendage fragment, R879A mutant
# [12] = cytosolic pH regulators acting via V-ATPase – S. cerevisiae, pHLuorin, HTS validation (AID 504600; in the data active means response above about 15%;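 further: plate controls were DMSO for no effect and reference compound for full effect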); details: V-ATPase proton transport, at 10 µM, stronger effect = higher value
# [13] = test system: anti-desmoglein-3 scFv antibody binding to human DSG3; experiment: blockers of pathogenic pemphigus antibody–desmoglein-3 binding – biochemical, validation compound set, bead-based, flow cytometry, pilot screen (AID 588368;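 active means binding below the plate cutoff, the plate median minus 3 SD, with a reading above zero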;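 further: signal is the median channel fluorescence of bead-bound GFP antibody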); details: Protein G beads, DSG3-Fc, scFv-GFP binding, at 10 µM, stronger effect = lower value
# [14] = Nile Red efflux blockade in pump-expressing yeast – validation compound set, multiplex, phenotypic, pilot screen (AID 588506;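 active means efflux inhibition above 0.42, the validation set average plus 4 SD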;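 further: Nile Red retained in cells so higher fluorescence means more efflux inhibition; 0 = negative control wells and 1 = enniatin B 25 µM full block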); details: S. cerevisiae pump-expressing triplex, Nile Red efflux flow cytometry; at 10 µM; stronger effect = higher value; the pumps come from Candida albicans
# [15] = target: ATP-binding cassette sub-family B member 6 (Homo sapiens) (UniProt Q9NP58); experiment: blockers of ABCB6-driven porphyrin uptake – K562-ABCB6 cells, flow cytometry, validation set, pilot screen (AID 588550;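 active means inhibition above the screen-wide mean plus 3 SD, about 51%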;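 further: 0% = DMSO wells and 100% = benzethonium chloride 70 µM positive control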); details: K562-ABCB6 porphyrin accumulation, 1 h, at 10 µM, stronger effect = higher value
# [16] = AML differentiation inducers, ER-HoxA9 marrow cells – cell-based, GFP/MAC1 double positive, flow cytometry, validation set, primary screen (AID 588685;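 active means differentiation response of at least 50%, scaled between solvent and reference control, from cells with both markers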;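 further: compound exposure lasts four days before antibody staining and flow analysis; 0% = DMSO wells and 100% = 5 µM fulvestrant positive control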); details: stronger effect = higher value, normalized: vehicle 0, fulvestrant 100
# AP-2 complex subunit beta (Homo sapiens), sequence (P63010 whole entry, looked up, the tested form may be a part, one chain of several): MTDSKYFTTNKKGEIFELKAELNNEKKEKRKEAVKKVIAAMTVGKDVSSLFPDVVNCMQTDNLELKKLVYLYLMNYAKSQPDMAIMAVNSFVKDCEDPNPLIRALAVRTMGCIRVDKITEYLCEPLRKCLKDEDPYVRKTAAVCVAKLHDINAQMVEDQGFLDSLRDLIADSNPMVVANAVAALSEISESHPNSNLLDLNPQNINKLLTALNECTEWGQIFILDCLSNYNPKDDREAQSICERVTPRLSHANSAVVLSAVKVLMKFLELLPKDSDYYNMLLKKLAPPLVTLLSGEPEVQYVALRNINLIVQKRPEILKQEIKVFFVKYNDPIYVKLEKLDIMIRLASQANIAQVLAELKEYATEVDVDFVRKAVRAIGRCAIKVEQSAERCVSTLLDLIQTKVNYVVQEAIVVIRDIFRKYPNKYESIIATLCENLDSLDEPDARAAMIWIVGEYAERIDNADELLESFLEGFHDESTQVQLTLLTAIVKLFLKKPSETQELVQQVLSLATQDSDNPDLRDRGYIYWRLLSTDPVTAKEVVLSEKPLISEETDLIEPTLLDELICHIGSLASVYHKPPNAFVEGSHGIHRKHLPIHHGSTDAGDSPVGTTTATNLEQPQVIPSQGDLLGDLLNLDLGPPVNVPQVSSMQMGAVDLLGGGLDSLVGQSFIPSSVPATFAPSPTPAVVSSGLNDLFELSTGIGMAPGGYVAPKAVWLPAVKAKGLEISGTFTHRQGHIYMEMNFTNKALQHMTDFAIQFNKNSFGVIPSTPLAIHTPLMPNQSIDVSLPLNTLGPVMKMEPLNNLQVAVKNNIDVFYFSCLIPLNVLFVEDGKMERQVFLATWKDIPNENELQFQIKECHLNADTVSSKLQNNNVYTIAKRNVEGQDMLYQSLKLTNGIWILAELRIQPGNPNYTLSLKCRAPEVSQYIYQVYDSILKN
# Beta-adrenergic receptor kinase 1 (Homo sapiens), sequence (P25098 whole entry, looked up): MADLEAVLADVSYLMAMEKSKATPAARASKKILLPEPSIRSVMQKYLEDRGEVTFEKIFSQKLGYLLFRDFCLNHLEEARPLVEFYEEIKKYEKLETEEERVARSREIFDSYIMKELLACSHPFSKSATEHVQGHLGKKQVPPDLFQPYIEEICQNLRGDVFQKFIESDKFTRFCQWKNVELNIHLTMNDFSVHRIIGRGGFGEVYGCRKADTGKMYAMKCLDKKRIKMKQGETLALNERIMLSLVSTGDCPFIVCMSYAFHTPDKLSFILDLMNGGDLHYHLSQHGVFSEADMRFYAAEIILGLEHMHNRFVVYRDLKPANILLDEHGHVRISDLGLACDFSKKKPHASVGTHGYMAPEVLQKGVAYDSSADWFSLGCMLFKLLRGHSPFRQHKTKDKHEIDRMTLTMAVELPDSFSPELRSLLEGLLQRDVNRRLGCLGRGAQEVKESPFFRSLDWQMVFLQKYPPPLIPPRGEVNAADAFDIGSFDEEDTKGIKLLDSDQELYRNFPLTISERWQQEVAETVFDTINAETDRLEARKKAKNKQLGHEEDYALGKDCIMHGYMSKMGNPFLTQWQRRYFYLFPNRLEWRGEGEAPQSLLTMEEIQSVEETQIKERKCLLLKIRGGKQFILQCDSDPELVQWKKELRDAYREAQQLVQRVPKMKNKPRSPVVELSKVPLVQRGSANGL
# Beta-2 adrenergic receptor (Homo sapiens), sequence (P07550 whole entry, looked up): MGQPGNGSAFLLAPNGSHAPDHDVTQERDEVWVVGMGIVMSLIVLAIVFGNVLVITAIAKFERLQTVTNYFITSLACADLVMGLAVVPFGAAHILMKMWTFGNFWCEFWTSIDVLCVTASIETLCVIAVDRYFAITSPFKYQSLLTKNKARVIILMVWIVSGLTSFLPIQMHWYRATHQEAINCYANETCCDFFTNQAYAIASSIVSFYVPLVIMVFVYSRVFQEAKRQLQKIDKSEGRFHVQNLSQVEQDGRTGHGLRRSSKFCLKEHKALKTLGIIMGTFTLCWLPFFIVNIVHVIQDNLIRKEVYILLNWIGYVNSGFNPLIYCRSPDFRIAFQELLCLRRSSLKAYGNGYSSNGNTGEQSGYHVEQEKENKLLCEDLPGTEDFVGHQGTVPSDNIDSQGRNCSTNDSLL
# Integrin beta-1 (Homo sapiens) + Integrin alpha-4 (Homo sapiens), sequence (P05556 whole entry, looked up): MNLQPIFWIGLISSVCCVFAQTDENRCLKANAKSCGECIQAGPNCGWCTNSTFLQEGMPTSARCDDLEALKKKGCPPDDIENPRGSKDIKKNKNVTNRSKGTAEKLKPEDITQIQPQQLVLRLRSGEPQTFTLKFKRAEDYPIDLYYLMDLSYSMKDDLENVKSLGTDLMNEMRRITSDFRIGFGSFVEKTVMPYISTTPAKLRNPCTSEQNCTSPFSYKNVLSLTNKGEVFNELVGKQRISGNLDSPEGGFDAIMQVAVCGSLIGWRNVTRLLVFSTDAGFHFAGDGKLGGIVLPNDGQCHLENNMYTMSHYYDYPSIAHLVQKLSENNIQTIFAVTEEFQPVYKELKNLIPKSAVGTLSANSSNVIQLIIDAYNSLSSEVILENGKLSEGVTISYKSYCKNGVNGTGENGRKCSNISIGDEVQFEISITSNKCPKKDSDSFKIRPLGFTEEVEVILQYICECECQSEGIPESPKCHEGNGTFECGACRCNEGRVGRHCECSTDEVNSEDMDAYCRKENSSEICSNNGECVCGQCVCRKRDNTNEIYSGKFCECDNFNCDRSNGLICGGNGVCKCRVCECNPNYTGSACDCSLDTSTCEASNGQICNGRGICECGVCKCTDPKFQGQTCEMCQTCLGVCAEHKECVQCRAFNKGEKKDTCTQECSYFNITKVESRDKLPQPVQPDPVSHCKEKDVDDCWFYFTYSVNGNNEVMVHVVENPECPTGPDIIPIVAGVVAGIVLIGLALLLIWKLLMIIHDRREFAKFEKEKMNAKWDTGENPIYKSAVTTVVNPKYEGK
# Integrin beta-1 (Homo sapiens) + Integrin alpha-4 (Homo sapiens), sequence (P13612 whole entry, looked up): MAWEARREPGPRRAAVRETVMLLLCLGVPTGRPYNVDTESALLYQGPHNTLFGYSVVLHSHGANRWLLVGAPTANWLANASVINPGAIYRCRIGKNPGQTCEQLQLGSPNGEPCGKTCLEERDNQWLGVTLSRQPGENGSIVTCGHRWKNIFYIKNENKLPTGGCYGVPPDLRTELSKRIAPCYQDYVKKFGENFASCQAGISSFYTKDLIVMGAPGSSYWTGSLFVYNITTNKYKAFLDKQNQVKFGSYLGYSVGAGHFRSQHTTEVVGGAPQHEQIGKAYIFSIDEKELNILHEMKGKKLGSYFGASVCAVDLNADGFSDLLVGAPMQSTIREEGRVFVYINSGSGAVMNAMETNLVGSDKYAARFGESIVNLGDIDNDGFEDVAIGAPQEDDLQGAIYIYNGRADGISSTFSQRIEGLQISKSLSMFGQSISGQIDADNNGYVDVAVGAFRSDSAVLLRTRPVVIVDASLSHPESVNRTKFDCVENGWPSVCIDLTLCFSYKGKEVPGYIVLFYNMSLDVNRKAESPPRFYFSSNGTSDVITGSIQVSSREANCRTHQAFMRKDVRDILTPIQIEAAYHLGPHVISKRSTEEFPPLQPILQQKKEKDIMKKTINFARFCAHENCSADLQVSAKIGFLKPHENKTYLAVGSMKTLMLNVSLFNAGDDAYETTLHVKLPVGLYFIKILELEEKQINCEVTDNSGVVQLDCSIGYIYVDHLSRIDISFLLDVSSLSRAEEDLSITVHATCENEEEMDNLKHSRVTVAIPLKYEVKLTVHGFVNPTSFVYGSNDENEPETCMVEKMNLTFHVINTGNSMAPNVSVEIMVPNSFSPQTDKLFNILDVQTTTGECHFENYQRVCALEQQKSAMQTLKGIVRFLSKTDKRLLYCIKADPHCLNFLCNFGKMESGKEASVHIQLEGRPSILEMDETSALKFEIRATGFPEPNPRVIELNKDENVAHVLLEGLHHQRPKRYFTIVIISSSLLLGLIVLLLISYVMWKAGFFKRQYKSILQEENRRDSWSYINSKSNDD
# ATP-binding cassette sub-family B member 6 (Homo sapiens), sequence (Q9NP58 whole entry, looked up): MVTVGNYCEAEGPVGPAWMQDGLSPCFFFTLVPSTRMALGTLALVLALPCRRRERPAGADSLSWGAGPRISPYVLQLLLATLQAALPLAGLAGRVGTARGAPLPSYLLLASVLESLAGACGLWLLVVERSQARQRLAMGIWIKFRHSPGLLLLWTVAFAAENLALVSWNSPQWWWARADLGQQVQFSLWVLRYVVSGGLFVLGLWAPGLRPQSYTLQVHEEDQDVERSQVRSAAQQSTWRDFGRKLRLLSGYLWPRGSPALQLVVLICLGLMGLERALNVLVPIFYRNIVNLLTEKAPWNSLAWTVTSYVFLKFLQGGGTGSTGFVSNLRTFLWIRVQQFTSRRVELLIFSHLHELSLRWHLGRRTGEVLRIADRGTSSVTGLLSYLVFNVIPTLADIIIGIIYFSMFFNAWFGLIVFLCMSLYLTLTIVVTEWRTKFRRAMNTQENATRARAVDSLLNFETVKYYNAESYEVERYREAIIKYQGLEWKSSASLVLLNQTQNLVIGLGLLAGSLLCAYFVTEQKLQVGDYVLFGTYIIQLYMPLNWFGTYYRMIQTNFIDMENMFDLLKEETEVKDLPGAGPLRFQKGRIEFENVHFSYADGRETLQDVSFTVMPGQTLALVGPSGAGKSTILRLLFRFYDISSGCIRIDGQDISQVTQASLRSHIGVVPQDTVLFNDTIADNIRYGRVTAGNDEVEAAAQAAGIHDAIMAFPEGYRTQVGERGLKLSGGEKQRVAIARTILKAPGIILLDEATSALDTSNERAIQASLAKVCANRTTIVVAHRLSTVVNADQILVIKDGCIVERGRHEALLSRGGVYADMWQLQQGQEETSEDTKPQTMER
Structure (SMILES),percent of DMSO control GFP [1],GFP response vs DMSO [2],percent response of DMSO control [3],GFP response vs DMSO [4],"GFP response, % of DMSO [5]",double positive events [6] [%],vesicle binding response [6],inhibition [7],superoxide response (% of plate) [8],aptamer binding inhibition [9],response [10],inhibition [11],response [12],binding (% of control) [13],efflux inhibition (fraction of control) [14],inhibition [15],differentiation response [16]
FC(F)(F)c1ccc(-c2noc(CN3CCCN(C4CCCCC4)CC3)n2)cc1,100% (inactive),105% (inactive),101% (inactive),93.3% (inactive),101% (inactive),62.5,5350% (inactive),-7.72% (inactive),89.3% (inactive),-12% (inactive),-4.45% (inactive),-10.2% (inactive),3.31% (inactive),103% (inactive),-0.14 (inactive),-11% (inactive),33.5% (inactive)
CC1(C)c2ccccc2N2CC(=O)NC21/C=C/c1ccco1 (stereo not drawn),101% (inactive),113% (inactive),110% (inactive),100% (inactive),96.2% (inactive),64.1,87.6% (inactive),-23.9% (inactive),109% (inactive),0% (inactive),5.81% (inactive),-7.94% (inactive),-1.22% (inactive),107% (inactive),-0.16 (inactive),-36% (inactive),-3.11% (inactive)
O=C(O)[C@H](Cc1ccccc1)NC(=O)N1CCC(Cc2ccccc2)CC1,104% (inactive),102% (inactive),96% (inactive),100% (inactive),99.9% (inactive),67,122% (inactive),-0.31% (inactive),108% (inactive),-6% (inactive),9.92% (inactive),4.86% (inactive),0.86% (inactive),99.5% (inactive),-0.18 (inactive),6% (inactive),-5.68% (inactive)
Cc1cc(=O)oc2c(CN(C)Cc3ccccc3)c(O)ccc12,100% (inactive),106% (inactive),105% (inactive),94.7% (inactive),96.2% (inactive),62.4,434% (inactive),12% (inactive),97.6% (inactive),3% (inactive),0.85% (inactive),-2.59% (inactive),1.53% (inactive),97.4% (inactive),0.11 (inactive),10% (inactive),0.24% (inactive)
C=CC1=C(C(=O)O)N2C(=O)C(NC(=O)Cc3ccccc3)C2SC1 (stereo not drawn),101% (inactive),103% (inactive),105% (inactive),82.8% (inactive),100% (inactive),62,134% (inactive),13.2% (inactive),96.1% (inactive),86% (active),0.41% (inactive),15.3% (inactive),1.11% (inactive),101% (inactive),0.01 (inactive),7% (inactive),-31.2% (inactive)
CCCc1cc(C(N)=S)ccn1,96.9% (inactive),99.6% (inactive),101% (inactive),91.4% (inactive),93.1% (inactive),60.4,190% (inactive),0.94% (inactive),97% (inactive),2% (inactive),-5.23% (inactive),7.42% (inactive),-1.93% (inactive),97.6% (inactive),-0.28 (inactive),-25% (inactive),-18.4% (inactive)
CS(=O)(=O)c1cccc(C(=O)Oc2ccccc2)c1,104% (inactive),97.2% (inactive),106% (inactive),82.8% (inactive),101% (inactive),60.5,76.6% (inactive),9.92% (inactive),99% (inactive),3% (inactive),-8.78% (inactive),-4.57% (inactive),-0.27% (inactive),100% (inactive),-0.1 (inactive),3% (inactive),10% (inactive)
Cc1ccc2nc(NC3=NC(CC(=O)O)C(=O)N3)nc(C)c2c1 (stereo not drawn),105% (inactive),100% (inactive),106% (inactive),93.3% (inactive),106% (inactive),65.9,214% (inactive),0.58% (inactive),96.2% (inactive),2% (inactive),-2.27% (inactive),8.29% (inactive),2.1% (inactive),96.1% (inactive),0.36 (inactive),6% (inactive),9.04% (inactive)
Cc1[nH]c2ccccc2c1/C=C/c1nc2ccccc2c(=O)n1CCO,102% (inactive),106% (inactive),97.7% (inactive),110% (inactive),100% (inactive),59,200% (inactive),-15.4% (inactive),89.8% (inactive),7% (inactive),20.6% (inactive),12.7% (inactive),-3.06% (inactive),106% (inactive),0.33 (inactive),4% (inactive),0.8% (inactive)
